This is an account of results in PubChem BioAssay.

The nature of assay [1]: Her2 expression decrease, cell viability multiplex – SKBR3 breast tumor cells, AlphaScreen, ATP viability, primary screen (AID 461;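 active means Her2 level under about 52% in both replicate screens, with viability over 70% of control, limit read from the data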;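 on Her2 level: lower value means less Her2 protein in the cells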;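 on viability: percent of carrier control wells set as 100% viability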). As to conditions: SKBR3 Her2 protein level, 18-24 h, measured here: SKBR3 viability, ATP luminescence, at 10 µM.
Assay [2] addresses Receptor tyrosine-protein kinase erbB-2 (Homo sapiens) (UniProt P04626). The description is as above. The settings on record: 18-24 h, at 10 µM, stronger effect = lower value.
Assay [3] is described as follows: reduced viability of SK-BR-3 breast cancer cells – cell-based, 24 h, human, pilot screen (AID 572;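 active means viability at or below 10% of carrier control in both of two separate runs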;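 further: compound exposure lasted between 18 and 24 h rather than exactly 24 h; 100% = carrier-treated control wells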). The settings on record: SK-BR-3 viability, CellTiter-Glo luminescence, at 10 µM, stronger effect = lower value.
The nature of assay [4]: HUVEC growth inhibition – cell-based, human, primary screen (AID 575;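 active means viability at or below 30% in both replicate assays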;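 further: 100% = median of untreated cell wells with 0.1% DMSO on each plate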). The settings on record: HUVEC proliferation, CellTiter-Glo luminescence, 72 h; at 10 µM; stronger effect = lower value. (In ATP-based viability assays light output follows the ATP content of the culture.)
Assay [5] is described as follows: H69AR cell proliferation blockers – human, duplicate replicates, primary screen (AID 580;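 active means viability at or under a set limit in both replicates, limit being median viability minus 3 SD, cut at about 48% in these data, passing the limit was not always enough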;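 further: 100% = mean luminescence of untreated wells and 0% = no signal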). The settings on record: H69AR lung tumor cells viability, ATP luminescence, 72 h; at 10 µM; stronger effect = lower value.
Assay [6] is described as follows: MRP1 drug-resistance reversers in H69AR cells – cell-based, doxorubicin co-treatment, pilot screen (AID 601;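 active means viability loss from added drug above about 55%, and viability with drug at most 40%, in both replicates, limit read from the data, passing the limit was not always enough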). The settings on record: CellTiter-Glo, 72 h, at 10 µM; for differential viability (reversal): stronger effect = higher value.
Assay [7] can be described thus: yeast transport mutant growth inhibition pilot in 384-well plates, post-Golgi transport modulator project (AID 636; in the data active means inhibition above about 31%). The settings on record: absorbance 615 nm, about 18 h, stronger effect = higher value.
Assay [8] can be described thus: growth suppression of yeast trafficking mutant, preliminary HTS, modulators of trafficking downstream of Golgi apparatus project, 1536-format plate, OD 615 nm (AID 637; in the data active means inhibition above about 30%). As to conditions: yeast transport mutant growth, absorbance 615 nm, 18 h; stronger effect = higher value.
A short description of assay [9]: S. cerevisiae growth inhibition in permissive medium (OD615), pilot counter-assay for S. cerevisiae lifespan shortening project, permissive growth control (AID 705;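 active means growth inhibition above 25% in both replicates, a cutoff set 3 SD above the mean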). As to conditions: OD615, 24 h, at 10 µM, stronger effect = higher value.
A short description of assay [10]: S. cerevisiae growth inhibition in restrictive medium, OD615, pilot screen, restrictive growth control, yeast lifespan reduction project (AID 706;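 active means growth inhibition above a set limit, 3 SD over mean compound inhibition, in both replicates, cut at about 43% in these data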;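 further: modified DeaD lifespan yeast strain shifted to restrictive glucose medium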). As to conditions: OD615, 48 h, at 10 µM, stronger effect = higher value.
A short description of assay [11]: doxorubicin toxicity protection in MRP-1 cells – H69AR cells, CellTiter-Glo, duplicate, MRP-1 activator project, pilot screen (AID 807).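 Further: compound pretreatment 18-22 h then 72 h combined with doxorubicin; 0% = doxorubicin alone and 100% = vehicle without doxorubicin.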 The settings on record: H69AR viability with doxorubicin, CellTiter-Glo luminescence; at 10 µM; stronger effect = higher value.
A short description of assay [12]: viability of HCT116 without oncogenic beta-catenin – human colon tumor cells, pilot screen (AID 823;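 active means cell viability at or below a set limit in both duplicate runs, the limit being the all-compound median minus 4 SD, cut at about 23% in these data, passing the limit was not always enough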;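 further: 0% = wells killed by 20 µM Hyamine and 100% = untreated DMSO cell wells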). As to conditions: HCT116 beta-catenin knockout viability, CellTiter-Glo, 60 h; at 10 µM; stronger effect = lower value.
Assay [13] can be described thus: viability of PTEN-null HCT116 cells – cell-based, HCT116 clonal line, CellTiter-Glo, pilot screen (AID 824;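 active means viability at or below 27.92% in each of two runs, the all-compound median minus 4 SD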;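 further: 0% = 20 µM Hyamine control and 100% = vehicle cell control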). As to conditions: HCT116 PTEN-deleted viability, 60 h, at 10 µM, stronger effect = lower value.
Assay [14] can be described thus: RAM pathway blockade in budding yeast – dse1pr::URA3 reporter, 5-FOA selection, pilot screen (AID 869;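 active means inhibition over a set limit, the all-compound mean plus 3 SD, in both replicate runs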;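 further: 0% = DMSO wells with no growth and 100% = 10 µM 1-NA-PP1 with full growth; RAM network block rescues cells from 5-FOA so hits raise OD615 growth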). As to conditions: S. cerevisiae dse1pr::URA3 5-FOA growth, OD615, 2 d; at 10 µM; stronger effect = higher value; strain carries analog-sensitive mutant Cbk1 kinase.
Assay [15] can be described thus: RAM signaling pathway blockade in yeast – S. cerevisiae, Pdr1DBD-CYC8 efflux-inhibited sensitized strain, primary screen (AID 1298;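 active means RAM network inhibition above 8.4% in each of two replicates, 3 SD over the compound average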;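 further: 0% = DMSO untreated cells without growth and 100% = 10 µM 1-NA-PP1 full growth; higher means more yeast growth rescued from 5-FOA killing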). The settings on record: S. cerevisiae cbk1-as DSE1-URA3 strain, 5-FOA growth OD615, 2 d; at 50 µM; stronger effect = higher value.
Setting [16] is: H69AR cells + 2 uM doxorubicin, measured here: viability with 2 uM doxorubicin, stronger effect = lower value.
[17] abbreviates: H69AR cells, compound alone cytotoxicity.

Inconclusive results are not listed. The source made the active and inactive calls.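 How the source made its calls, unless noted: active means viability increase at or above a cutoff of the median across tested compounds plus 3 SD (cut at about 8.5% in these data, passing the limit was not always enough); inconclusive means some gains above the cutoff, reason not given; inactive means the rest.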

Receptor tyrosine-protein kinase erbB-2 (Homo sapiens), sequence (P04626 whole entry, looked up): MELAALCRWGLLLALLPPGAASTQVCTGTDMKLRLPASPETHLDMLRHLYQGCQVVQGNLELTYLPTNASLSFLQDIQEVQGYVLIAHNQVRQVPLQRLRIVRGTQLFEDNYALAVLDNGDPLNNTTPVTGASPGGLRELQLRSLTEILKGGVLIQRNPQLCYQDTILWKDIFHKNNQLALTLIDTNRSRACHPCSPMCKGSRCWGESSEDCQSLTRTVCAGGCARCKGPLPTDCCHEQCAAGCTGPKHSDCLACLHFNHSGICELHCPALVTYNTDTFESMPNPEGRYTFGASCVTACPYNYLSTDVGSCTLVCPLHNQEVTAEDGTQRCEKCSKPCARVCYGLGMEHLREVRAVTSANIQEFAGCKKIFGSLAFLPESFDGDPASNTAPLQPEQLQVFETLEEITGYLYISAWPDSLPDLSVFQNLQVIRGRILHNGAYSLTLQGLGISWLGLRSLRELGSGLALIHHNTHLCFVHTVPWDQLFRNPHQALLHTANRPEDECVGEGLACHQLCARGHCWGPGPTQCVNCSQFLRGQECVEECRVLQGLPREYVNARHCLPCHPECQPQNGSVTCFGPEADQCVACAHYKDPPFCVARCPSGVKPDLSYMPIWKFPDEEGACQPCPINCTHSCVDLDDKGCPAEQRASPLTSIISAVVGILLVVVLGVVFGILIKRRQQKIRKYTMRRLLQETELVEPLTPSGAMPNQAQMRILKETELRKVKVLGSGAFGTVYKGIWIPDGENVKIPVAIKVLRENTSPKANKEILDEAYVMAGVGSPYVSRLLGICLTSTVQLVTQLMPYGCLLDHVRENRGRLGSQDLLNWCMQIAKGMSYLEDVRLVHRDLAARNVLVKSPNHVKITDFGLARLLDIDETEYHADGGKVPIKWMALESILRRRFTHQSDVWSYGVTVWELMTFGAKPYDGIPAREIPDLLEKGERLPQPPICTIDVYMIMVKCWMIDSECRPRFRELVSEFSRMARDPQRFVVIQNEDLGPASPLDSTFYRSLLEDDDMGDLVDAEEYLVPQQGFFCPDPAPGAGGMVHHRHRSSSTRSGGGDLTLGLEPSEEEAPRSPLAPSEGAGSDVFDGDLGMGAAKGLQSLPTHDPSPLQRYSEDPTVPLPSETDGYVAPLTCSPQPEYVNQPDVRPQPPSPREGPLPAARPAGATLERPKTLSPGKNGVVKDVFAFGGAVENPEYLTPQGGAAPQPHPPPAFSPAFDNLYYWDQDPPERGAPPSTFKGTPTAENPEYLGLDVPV

In the case of `Cc1ccc2[nH]c(=O)c3cc(C(=O)NCCN4CCN(C)CC4)sc3c2c1`, the viability was 96% in assay [1]; 96% (inactive) in assay [3]; 97.1% (inactive) in [4]; 87.3% (inactive) in [5]; 78% in assay [6] (setting [16]); 87.3% in [6] (setting [17]). Besides, the viability is 74.5% (inactive) in assay [12] and 81.8% (inactive) in assay [13]. In addition, the Her2 level in assay [2] was 91.5% (inactive). Besides, the differential viability (reversal) in [6] (H69AR cells + 2 uM doxorubicin) is 9.29% (inactive). Also, the inhibition in assay [7] was -1.03% (inactive); in [8], 6% (inactive); in [14], 1% (inactive). Also, the growth inhibition was -9.77% (inactive) in assay [9] and 1.5% (inactive) in [10]. In addition, the viability increase in assay [11] is -3.64% (inactive). For the same compound, in assay [15], the RAM network inhibition was -1.95% (inactive).
As for `CCOc1ccccc1N1Cc2cc(C)c(C)cc2C1`, the viability in assay [1] is 92.5%; in assay [3] it was 92.5% (inactive); in assay [4] it was 90.4% (inactive); in [5], 88.1% (inactive); in [6] (setting [16]), 97.7%; in assay [6] (setting [17]), 88.1%. Moreover, the viability is 63.6% (inactive) in [12] and 59.3% (inactive) in assay [13]. Further, in [2], the Her2 level is 104% (inactive). Also, the differential viability (reversal) in [6] (H69AR cells + 2 uM doxorubicin) is -9.66% (inactive). For the same compound, the inhibition was -6.27% (inactive) in [7], -0.83% (inactive) in assay [8] and 2.19% (inactive) in assay [14]. The growth inhibition in assay [9] is -16.8% (inactive); in assay [10], -12.1% (inactive). Moreover, in assay [11], the viability increase was -2.58% (inactive). In addition, the RAM network inhibition in [15] is 2.05% (inactive).
In the case of `CCN(CCNC(=O)C1CCN(S(=O)(=O)c2cccc3cccnc23)CC1)c1ccccc1`, the viability in assay [1] is 87%; in assay [3], 87% (inactive); in assay [4] it was 79.7% (inactive); in [5] it was 98.3% (inactive); in assay [6] (setting [16]) it was 100%; in [6] (setting [17]) it was 98.3%. Also, the viability in assay [12] is 94.4% (inactive); in [13], 82.9% (inactive). In addition, the Her2 level in assay [2] is 84.5% (inactive). For the same compound, the differential viability (reversal) in assay [6] (H69AR cells + 2 uM doxorubicin) was -2.15% (inactive). The values for the inhibition in [7], in [8] and in assay [14] were -1.33% (inactive), 20.5% (inactive) and 0.21% (inactive), respectively. The results for the growth inhibition in assay [9] and in [10] were -5.29% (inactive) and 8.53% (inactive), respectively. The viability increase in assay [11] is 1.51% (inactive). Moreover, the RAM network inhibition in assay [15] is 5.91% (inactive).
With `COc1ccccc1-c1nnc(SCC(=O)NC2CCCCC2)o1`, the viability in assay [1] was 83%; in [3], 83% (inactive); in assay [4], 89.7% (inactive); in assay [5], 87.8% (inactive); in [6] (setting [16]) it was 88.2%; in assay [6] (setting [17]), 87.8%. The results for the viability in assay [12] and in assay [13] were 94.6% (inactive) and 94.5% (inactive), respectively. Further, the Her2 level in [2] was 72.5% (inactive). Besides, the differential viability (reversal) in assay [6] (H69AR cells + 2 uM doxorubicin) is -0.34% (inactive). Also, the inhibition was 6.13% (inactive) in [7], 1.31% (inactive) in assay [8] and -0.42% (inactive) in assay [14]. The figures for the growth inhibition in assay [9] and in assay [10] were 1.35% (inactive) and 10.7% (inactive), respectively. Moreover, the viability increase in assay [11] is -3.27% (inactive). In addition, the RAM network inhibition in assay [15] is 3.73% (inactive).
Regarding `Cc1noc(/C=C/N(C)C)c1S(=O)(=O)N1CCc2ccccc21`, the viability in assay [1] was 99%; in assay [3], 99% (inactive); in assay [4] it was 67.4% (inactive); in assay [5] it was 75.7% (inactive); in [6] (setting [16]), 95.9%; in [6] (setting [17]) it was 75.7%. For the same compound, the viability in assay [12] was 84.4% (inactive); in assay [13] it was 68.7% (inactive). In assay [2], the Her2 level was 106% (inactive). Further, the differential viability (reversal) in [6] (H69AR cells + 2 uM doxorubicin) is -20.2% (inactive). In addition, the inhibition is 0.13% (inactive) in [7], -3.83% (inactive) in [8] and 1.65% (inactive) in [14]. Further, the growth inhibition in assay [9] is -22.4% (inactive); in assay [10], -28.7% (inactive). Further, the viability increase in assay [11] is -6.84% (inactive). Further, the RAM network inhibition in assay [15] is 10% (inactive).

A word on the viability: it is a per cent measure of how many cells are alive, often set against a control. The inhibition is the change of the read-out against control, counted positive when it falls.
